HT1080 IDH1KD tx: toxicity to HT-1080 IDH1 knockdown cells (counter line) | HT-1080 IDH1 knockdown viability, ATP luminescence, 48 h | Potency, µM (doses to about 46.1 µM), most hits filed as cytotoxic | hit rate 2% among 360,000
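In this qHTS, HT-1080 cells depleted of IDH1 are exposed for 48 h at 37 °C to compound titrations. Toxicity is scored from CellTiter-Glo luminescence, with DMSO as full viability and medium alone as none.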
DT40 TDP1 no CPT: qHTS for Inhibitors of human tyrosyl-DNA phosphodiesterase 1 (TDP1): qHTS in cells in absence of CPT | DT40 Tdp1-/- hTDP1 cells, no CPT, ATP luminescence, 48 h | Potency, µM (top dose mostly 46.2 µM), usual class: inhibitors | hit rate 15% among 420,000; further: nearly all actives have a fitted effect of over 55% in size
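No-CPT arm: Tdp1-/-;hTDP1 DT40 cells (400/well) plus compounds, incubated ≥48 hr at 37 °C. Readout CellTiter-Glo luminescence.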
IL1B secr inh: inflammasome signaling inhibition, IL-1 beta readout; THP-1 LPS/ATP IL-1B secretion, AlphaLISA, 16 h; stronger effect = lower value; activity change, % at 57.5 µM; hit rate 4.7% among 360,000; in the data active means activity change below about -50%; inconclusive means mostly about -30% to -49%
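Secreted IL-1B measured by AlphaLISA bead assay after 16 h compound exposure of THP-1 cells; compounds (final up to 57.5 uM) added 1 h before LPS (250 ng/mL) and ATP (1.25 mM) stimulation; lower signal means less secretion.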
DT40 TDP1 CPT: growth inhibition of DT40 Tdp1-/-;hTDP1 cells with camptothecin (screen for TDP1 inhibitors); Potency, µM (highest dose often 46.2 µM), usual class: inhibitors; AID 686979; chicken DT40 Tdp1-/-;hTDP1 cells + 20 nM CPT, ATP luminescence, 48 h; hit rate 12% among 420,000; further: nearly all actives have a fitted effect of over 55% in size
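Chicken DT40 Tdp1-/- cells stably complemented with human TDP1 were seeded at 400 cells/well in medium containing 20 nM camptothecin, exposed to pin-transferred compounds, and grown at 37 °C for at least 48 hr. Viability was read as ATP luminescence.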
HT1080-NT tox: kills 2HG-producing HT-1080-NT fibrosarcoma cells; AID 686970; HT-1080-NT fibrosarcoma viability, CellTiter-Glo ATP luminescence, 48 h; Potency, µM (series often up to 46.1 µM), most hits filed as cytotoxic; hit rate 1.6% among 360,000;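 further: NT is the 2HG producing partner of a matched IDH1 knockdown line; nearly all actives have a fitted effect of over 55% in size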
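Compounds were tested in concentration-response format on HT-1080-NT cells for 48 hours at 37 degrees C. Cell viability came from CellTiter-Glo luminescence; curves were classified by r2, response magnitude and activity.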
Numbers stand for hits; 0 = inactive; ? = inconclusive; - = no result shown; [ ] = remark or other dose. Only some compounds are listed: those with a hit (about 19% of all), similar ones and a draw of the others. Unless noted, the call rests on the fitted dose curve; in most records, active means well fitted curve in the direction sought with a large enough effect; inconclusive means small, poorly fitted or top-dose-only effect, or another doubt; inactive means no such curve, though single readings can be large; an effect the other way counts as inactive or inconclusive.

SMILES	HT1080 IDH1KD tx	DT40 TDP1 no CPT	IL1B secr inh	DT40 TDP1 CPT	HT1080-NT tox
COC(=O)C1=C(C)NC(=O)C1(NC(=O)c1ccc(Cl)cc1)C(F)(F)F (stereo not given)	-	0	-	0	-
N#Cc1ccc(-c2ccco2)nc1SCc1ccccc1	0	?	0	?	0
O=C(NCc1cccc(Cl)c1)C1Cc2c(-c3ccc(Cl)cc3)ccnc2O1 (stereo not given)	0	?	0	?	0
COc1ccc(OC)c(C2=NS(=O)(=O)N(C)C(C(=O)NCc3ccco3)=C2)c1	0	0	0	0	0
CCC(CC)C(=O)N(C)c1c(C)nc2c(OCC(=O)N(C)C)cccn12	0	0	0	0	?
CCN(CC(=O)NCc1cccs1)C(=O)c1cccc(S(=O)(=O)N2CC(C)OC(C)C2)c1 (stereo not given)	0	0	0	0	0[9.24 µM]
O=S(=O)(NCCc1csc(-c2cccnc2)n1)c1cccc(F)c1	0	0	0	0	0
CC(=O)c1ccccc1C(=O)N1CCCC(C(=O)c2ccc(C(F)(F)F)cc2)C1 (stereo not given)	0	23.1µM	0	23.1µM	0
Cc1ccc(S(=O)(=O)N(C)C)cc1NC(=O)CCc1ccccc1	0	0	0	0	0
Cc1oc(-c2ccccc2)cc1C(=O)Nc1cccc2ccccc12	0	0	-66	0	0
CC1=NOC(=O)/C1=C\c1ccc(-c2ccccc2Br)o1	?	5.8µM	-96.4	6.51µM	0
CCOC(=O)Cc1c(C)nc2c(-c3ccccc3)c[nH]n2c1=O	0	2.3µM	0	18µM	0
CC(=O)c1cccc(NC(=O)C2CCCN2S(=O)(=O)c2cccc3cccnc23)c1 (stereo not given)	0	0	0	?	0
COc1ccc(-c2[nH]c(-c3ccccc3)nc2SCC(=O)Nc2nccs2)cc1	0	23µM	0	18µM	0
Cc1nc(Cl)sc1C(=O)Nc1ccc(C(C)(C)C)cc1	0	?	-91	0	0
CN1CCN(c2ncc3nc(-c4ccccc4)c(=O)n(C4CC4)c3n2)CC1	-	?	-	20.6µM	-
COc1cccc(C(=O)Oc2cc(-c3ccccc3)no2)c1	0	0	0	0	0
CCCNC(=O)Cn1nc(-c2ccccc2OC)ccc1=O	0	0	0	0	0
CC(C)Oc1ccccc1-c1nc(SCC(=O)c2ccc(F)cc2)n[nH]1	-	16µM	-	21µM	-
Cc1cc(C)n(C(=O)/C(C#N)=N/Nc2cc(Cl)cc(Cl)c2)n1	0	2.6µM	0	3.3µM	0
Cc1ccc(S(=O)(=O)Nc2ccc3[nH]c(=O)sc3c2)cc1C	-	16µM	-	?	-
COc1ccc(OC)c(NC(=O)Cc2c(C(=O)O)n(C)c3ccc(C)cc23)c1	-	0	-	0	-
COc1ccc(-c2[nH]c(-c3ccc(Cl)cc3)nc2SCC(=O)Nc2nccs2)cc1	?	23µM	0	16µM	?
CCc1ccc(CNC(=O)CCCn2c(=O)c3cccn3c3cccnc32)cc1	0	?	?	16µM	0
c1ccc(CNc2nc3ccccc3c3nc(-c4ccccc4)nn23)cc1	-	2.59µM	-	?	-
CCOc1ccc(CCN2C(=S)N([C@@H](Cc3ccc(O)cc3)CN3CCC[C@@H]3CN3C(=S)NC[C@@H]3CC(C)C)C[C@@H]2Cc2ccc(O)cc2)cc1	20.6µM	3.66µM	0	5.17µM	16.4µM
COc1cc(OC)cc(C(=O)N[C@H](C(=O)Nc2nc3ccc(S(C)(=O)=O)cc3s2)C(C)C)c1	0	0	0	0	0
CCN1CCN(S(=O)(=O)c2ccc(Cl)c(C(=O)N(C)C(c3ccccc3)c3ccccc3)c2)CC1	0	?	-75	?	0

Source: PubChem BioAssay
